Among the data in publication PMC6602471 are binding signal values, retold here.

Over roughly 1,300 sequences, “log fluorescence intensity” has its median near 8.9; the highest 2% begin near 13. The sample holds the highest values, similar sequences and a random draw of the others, so the mix is not that of the screen.

In the test the target is T1, ELK1 (Homo sapiens, UniProt P19419 1-428).
T1 sequence: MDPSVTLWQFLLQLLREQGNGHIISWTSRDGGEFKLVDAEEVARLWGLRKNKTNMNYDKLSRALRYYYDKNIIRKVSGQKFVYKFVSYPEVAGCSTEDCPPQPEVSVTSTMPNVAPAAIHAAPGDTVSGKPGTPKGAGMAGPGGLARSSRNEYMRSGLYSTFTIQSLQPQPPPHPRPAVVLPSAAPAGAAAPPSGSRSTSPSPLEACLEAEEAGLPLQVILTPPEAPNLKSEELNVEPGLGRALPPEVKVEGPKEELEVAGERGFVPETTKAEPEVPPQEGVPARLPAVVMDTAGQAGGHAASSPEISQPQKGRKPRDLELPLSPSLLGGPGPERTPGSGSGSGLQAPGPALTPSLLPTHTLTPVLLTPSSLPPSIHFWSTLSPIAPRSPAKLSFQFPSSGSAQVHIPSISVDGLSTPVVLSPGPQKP
Description: custom PBM; custom protein-binding microarray; buffer, salt, pH and temperature not stated; high values mean tight binding. The following applies: dsDNA, one strand shown.
“CACAATTTTTACAGTAATGTAGCATGCGTAACTCCTGTCTTGATTCGCTTGACGCTGCTG”: the binding signal is 8.94 log fluorescence intensity.
Next, “CACAATTTTAACAGTAATGTAGCACGCGTAACTCCTGTCTTGATTCGCTTGACGCTGCTG”: 8.9 log fluorescence intensity.
Under “CAGCATAGGACTCCTTCCCTGAAGCAATTGATAACCGTCTTGATTCGCTTGACGCTGCTG” stands 8.92 log fluorescence intensity; under “GGAAAAAGGCCCAGGGTTACACCGGAAGTGGGCTTAGTCTTGATTCGCTTGACGCTGCTG”, 11 log fluorescence intensity; under “CGGAAGTGTCGTAAACGTTGGATATCCGGTTCTTCTGTCTTGATTCGCTTGACGCTGCTG”, 11.4 log fluorescence intensity.
On to “TACTGAGTTATATATGCGAATGCACATGAATAGACCGTCTTGATTCGCTTGACGCTGCTG”, for which the binding signal is 8.97 log fluorescence intensity.
Under “CGGACGTGTCGTAAACGTCGGATATCCGGTTCTTCTGTCTTGATTCGCTTGACGCTGCTG” stands 12.2 log fluorescence intensity; under “TACTGACTTATATATGCGAATGCACATGAATAGCCCGTCTTGATTCGCTTGACGCTGCTG”, 8.94 log fluorescence intensity; under “CAGAAGTGTCGTAAACGTCGGATATCCGGTTCTTCTGTCTTGATTCGCTTGACGCTGCTG”, 12.6 log fluorescence intensity.
Next, “GCTGCTGCGGTGCATACCCCACCGGATGTGCCCCCGGTCTTGATTCGCTTGACGCTGCTG”: 10.2 log fluorescence intensity; “GTGTCTAGGATCCCATCCAACACACGTGTTAAAATGGTCTTGATTCGCTTGACGCTGCTG”: 8.94 log fluorescence intensity; “CGGAAGTGTCGTCAACGTCGGATATCCGGTTCTTCTGTCTTGATTCGCTTGACGCTGCTG”: 12.6 log fluorescence intensity.
Under “TAAAGGGAAGACGGTTGTGGTAGTTCCGGGTACTAAGTCTTGATTCGCTTGACGCTGCTG” stands 11.3 log fluorescence intensity; under “CGAAAGTGTCGTAAACGTCGGATATCCGGTTCTTCTGTCTTGATTCGCTTGACGCTGCTG”, 12.5 log fluorescence intensity.
In the case of “CTGGGACTTGACCCAACTCTGCCACGTGGGGCGTTTGTCTTGATTCGCTTGACGCTGCTG”, the binding signal is 8.94 log fluorescence intensity.
Under “GGAAAAAGGCCCAGGGTAACACCGGAAGTGGCCTTAGTCTTGATTCGCTTGACGCTGCTG” stands 10.9 log fluorescence intensity.
Next, “TAAAGGGAAGACGGTTGTGGTGGTTCCGGGTATTAAGTCTTGATTCGCTTGACGCTGCTG”: 11.1 log fluorescence intensity; “GCTGCTGGGGTGCATACCCCACCGGATGTGACCCCGGTCTTGATTCGCTTGACGCTGCTG”: 9.94 log fluorescence intensity; “GGAAAAAGGCCCAGGGTAACCCCGGAAGTGGGCTTAGTCTTGATTCGCTTGACGCTGCTG”: 10.5 log fluorescence intensity.
Next, “TGGAAGTGTCGTAAACGTCGGATATCCGGTTCTTCTGTCTTGATTCGCTTGACGCTGCTG”: 12.5 log fluorescence intensity; “CGGAAGTGTCGTAAACGTCGGATATCCGGTTCGTCTGTCTTGATTCGCTTGACGCTGCTG”: 12.4 log fluorescence intensity.
As to “GCTCCTGCGGTGCATACCCCACCGGATGTGACCCCGGTCTTGATTCGCTTGACGCTGCTG”, the binding signal is 10.3 log fluorescence intensity.
Under “TCCGGCTACCAGCTCCACCCACTTCATGCCTTGTAGGTCTTGATTCGCTTGACGCTGCTG” stands 8.92 log fluorescence intensity; under “TAAAGGGACGACGGTTGTGGTAGTTCCGGGTATTAAGTCTTGATTCGCTTGACGCTGCTG”, 11.3 log fluorescence intensity.
Next, “CACAATTTTTACAGTAATGTAGCACGCGTAATTCCTGTCTTGATTCGCTTGACGCTGCTG”: 8.98 log fluorescence intensity; “TACTGACTAATATATGCGAATGCACATGAATAGACCGTCTTGATTCGCTTGACGCTGCTG”: 8.92 log fluorescence intensity.
Under “CGGAATTGTCGTAAACGTCGGATATCCGGTTCTTCTGTCTTGATTCGCTTGACGCTGCTG” stands 12.8 log fluorescence intensity; under “CGGTAGTGTCGTAAACGTCGGATATCCGGTTCTTCTGTCTTGATTCGCTTGACGCTGCTG”, 12.5 log fluorescence intensity; under “TAAAGGGAAGACGGTTGTGGTACTTCCGGGTATTAAGTCTTGATTCGCTTGACGCTGCTG”, 12 log fluorescence intensity.
Regarding “GGAAAAAGGCCCAGGGCAACACCGGAAGTGGGCTTAGTCTTGATTCGCTTGACGCTGCTG”, the binding signal is 10.9 log fluorescence intensity.
Next, “GATTTATTTCTGCCCTTATTCGCACGTGCCATAACAGTCTTGATTCGCTTGACGCTGCTG”: 8.91 log fluorescence intensity; “TCCGGCTCCCAGCTCCACCCACTTCAGGCCTTGTAGGTCTTGATTCGCTTGACGCTGCTG”: 8.92 log fluorescence intensity; “CGGAAGTGTCGTAAACGTCGGATATCCGGTTCTTCCGTCTTGATTCGCTTGACGCTGCTG”: 13 log fluorescence intensity.
For the sequence “GGAAAAAGGCCCAGGGTAACACCGGAAGTGGGCGTAGTCTTGATTCGCTTGACGCTGCTG”, the binding signal is 10.9 log fluorescence intensity.
Under “GCTGATGCGGTGCATACCCCACCGGATGTGACCCCGGTCTTGATTCGCTTGACGCTGCTG” stands 10.2 log fluorescence intensity; under “CGGAAGTGTCGAAAACGTCGGATATCCGGTTCTTCTGTCTTGATTCGCTTGACGCTGCTG”, 12.4 log fluorescence intensity; under “TCCGGCTACCAGGTCCACCCACTTCAGGCCTTGTAGGTCTTGATTCGCTTGACGCTGCTG”, 8.9 log fluorescence intensity.
Next, “GTGTATAGGATCCCATCCAACACACGTGTTAATATGGTCTTGATTCGCTTGACGCTGCTG”: 8.92 log fluorescence intensity; “CACAATTTTTACAGTAATTTAGCACGCGTAACTCCTGTCTTGATTCGCTTGACGCTGCTG”: 8.93 log fluorescence intensity; “CTGCATAGGACTTCTTCCCTGAAGCAATTGATAACCGTCTTGATTCGCTTGACGCTGCTG”: 8.94 log fluorescence intensity.
